Laboratory results taken from PubChem BioAssay (NCATS).
Unmarked numbers belong to inactive results. No rule for the calls is given here.

Tested on: HIV-1 nucleocapsid protein NCp7 (binding to TG oligonucleotide)
Assay: HIV Nucleocapsid (AID 346);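 also: potency is for inhibitors that block NC binding and lower polarization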
Settings: HIV-1 NC / fluorescein-TGTGTGTG probe, fluorescence polarization
In short: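 HIV-1 NC (100 nM) binding to fluorescein-labelled ssDNA TG4xF (10 nM) in Hepes pH 7.5, 250mM NaCl, 1uM ZnCl2, TCEP and 2-mercaptoethanol; compounds pin-transferred, 1 hr room temperature, fluorescence polarization read on CCD imager.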
Potency is read from the fitted curve at half-maximal effect.

Row | Compound | Potency
1 | COc1cccc(Nc2ncc3nc(-c4cccs4)c(=O)n(C[C@H]4CCCO4)c3n2)c1 | > 4 µM
2 | Clc1ccccc1-c1cc(NCCN2CCOCC2)ncn1 | > 20 µM
3 | O=c1c(-c2cccc(F)c2)nc2cncnc2n1Cc1ccccc1 | > 20 µM
4 | Cn1cc(-c2nc3cnc(OCc4ccccc4)nc3n(CCC#N)c2=O)c2ccccc21 | > 20 µM
5 | Cc1noc(C)c1C(=O)N1CCC[C@@]2(CCN(c3ccccc3)C2)C1 | > 20 µM
6 | Cc1cccc(CNc2nc(-c3c(C)noc3C)nc3ccccc23)c1 | > 20 µM
7 | O=c1c(-c2ccc(F)cc2)nc2cncnc2n1C1CC1 | > 20 µM
8 | COc1ccc(Oc2ncc3nc(C)c(=O)n(Cc4cccc(OC)c4)c3n2)cc1 | > 20 µM
9 | CN(C)Cc1ccccc1-c1cc(-n2ccnc2)ncn1 | > 20 µM
10 | COc1ccc(C(=O)N2CCC3(CCCN(Cc4ccccc4)C3)CC2)cc1 | > 20 µM
11 | Cc1ccccc1-c1cc(N2CCN(C)CC2)ncn1 | > 20 µM
12 | COc1ccccc1CN1CCC2(CC1)CCN(S(C)(=O)=O)CC2 | > 20 µM
13 | COc1ccc(CNc2ccnc(-c3c(C)noc3C)n2)c(OC)c1 | > 20 µM
14 | CN1CCN(c2ccnc(-c3cccnc3)n2)CC1 | > 20 µM
15 | Cc1ccccc1-c1ccc2ncnc(N(C)C)c2c1 | > 20 µM
16 | O=c1cnc2cnc(Nc3ccccc3)nc2n1Cc1cccs1 | > 20 µM
17 | O=c1c(CCc2ccccc2)nc2cnc(N3CCNCC3)nc2n1Cc1ccc(F)cc1 | > 20 µM
18 | O=C(Nc1ccccc1)N1CCC2(CC1)CCN(C(=O)c1ccco1)CC2 | > 20 µM
19 | COc1ccc(Oc2ncc3ncc(=O)n(Cc4cccs4)c3n2)cc1 | > 20 µM
20 | COc1ccc2[nH]cc(CCNc3nc(-c4ccc(C(=O)N(C)C)cc4)nc4ccccc34)c2c1 | > 20 µM

Row | Compound | Potency
21 | COCCn1c(=O)c(-c2ccc(F)cc2)nc2cnc(OCc3ccccc3)nc21 | > 20 µM
22 | O=c1c(-c2ccc(F)cc2)nc2cnc(N3CCNCC3)nc2n1C1CC1 | > 20 µM
23 | CN(C)Cc1ccccc1-c1ccc2ncnc(NC3CC3)c2c1 | > 20 µM
24 | COc1cccc(Nc2ncc3nc(-c4cc(F)cc(F)c4)c(=O)n(CCC#N)c3n2)c1 | > 20 µM
25 | CN1CCN(c2ncc3nc(-c4ccc(Cl)cc4)c(=O)n(Cc4ccc(F)cc4)c3n2)CC1 | > 20 µM
26 | COc1ccc(Oc2ncc3ncc(=O)n(C)c3n2)cc1 | > 20 µM
27 | COc1ccc2[nH]cc(CCNc3ccnc(-c4c(C)noc4C)n3)c2c1 | > 20 µM
28 | Cc1cnc(CNc2ccnc(-c3ccc(C(=O)N(C)C)cc3)n2)cn1 | > 20 µM
29 | COc1ccccc1CN1CCCC2(CCN(C(=O)c3csnn3)CC2)C1 | > 20 µM
30 | CCNc1ncc2nc(-c3cccc(C#N)c3)c(=O)n(Cc3cccc(OC)c3)c2n1 | 17.7 µM
31 | O=C(Nc1cccc(F)c1)N1CCC2(CC1)CCN(C(=O)c1ccncc1)CC2 | > 20 µM
32 | COc1ccc(C(=O)N2CCC3(CC2)CN(c2ccccc2)C3)cc1 | > 20 µM
33 | COc1ccc(-n2c(=O)cnc3cnc(N4CCNCC4)nc32)cc1 | > 20 µM
34 | COc1ccc(-c2nc3cnc(Oc4ccccc4)nc3n(Cc3cccs3)c2=O)cc1 | > 20 µM
35 | O=c1c(-c2cc(F)cc(F)c2)nc2cnc(N3CCOCC3)nc2n1C1CC1 | > 20 µM
36 | Cn1c(=O)c(-c2ccc(F)cc2)nc2cnc(N3CCOCC3)nc21 | > 20 µM
37 | COCC(=O)N1CCC2(CC1)CCN(C(=O)Nc1ccc(OC)cc1)CC2 | > 20 µM
38 | COc1ncc2nc(-c3ccccc3)c(=O)n(CCc3ccccc3)c2n1 | > 20 µM
39 | COc1cccc(Cn2c(=O)c(-c3cc(F)cc(F)c3)nc3cnc(N4CCOCC4)nc32)c1 | > 20 µM
40 | CCNc1ncc2nc(-c3ccccc3)c(=O)n(C3CC3)c2n1 | > 20 µM
